{"source": "PubChem BioAssay AID425", "about": "(Sanford-Burnham Center for Chemical Genomics, 2006)", "note": "Among all 110,000 compounds or so, about 190 (0.17%) were called active. Cut-off read from the data, not from the text of the source: active = inhibition above about 50%; inactive = the rest. The list comes from a sample in which actives are over-represented; it also holds similar structures and randomly drawn compounds. Potency and affinity values are given separately.", "data": [{"target": "Dual specificity protein phosphatase 6 (Rattus norvegicus) (UniProt Q64346)", "sequence (Q64346 whole entry, looked up)": "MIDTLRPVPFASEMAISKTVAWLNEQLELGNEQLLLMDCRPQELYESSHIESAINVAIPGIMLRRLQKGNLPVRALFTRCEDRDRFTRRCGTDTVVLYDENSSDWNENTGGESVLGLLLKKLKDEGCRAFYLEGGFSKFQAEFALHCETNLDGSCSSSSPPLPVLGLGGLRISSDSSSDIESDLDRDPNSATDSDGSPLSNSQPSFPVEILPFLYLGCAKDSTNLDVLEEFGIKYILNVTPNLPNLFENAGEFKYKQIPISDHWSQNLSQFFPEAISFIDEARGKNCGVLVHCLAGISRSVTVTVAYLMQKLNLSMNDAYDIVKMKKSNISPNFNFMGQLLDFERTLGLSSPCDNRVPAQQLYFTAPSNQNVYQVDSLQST", "assay": "MKP-3 phosphatase inhibitors, primary screen, biochemical, rat enzyme, in vitro (AID 425);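 note: plate controls were vehicle for no effect and reference inhibitor for full effect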", "details": "recombinant MKP-3 phosphatase activity, fluorescence; at 20 µM; active compounds read high", "values": [{"smiles": "Cc1ccc(S(=O)(=O)NC(=O)N2CCc3ccccc32)cc1", "inhibition": "4.5% (inactive)"}, {"smiles": "Cc1ccc(-c2nc(NC(=O)CSc3nnnn3-c3ccccc3)ns2)cc1", "inhibition": "2.1% (inactive)"}, {"smiles": "CCOc1ccc(C(=O)NCc2ccc3c(c2)OCO3)cc1", "inhibition": "-3% (inactive)"}, {"smiles": "O=C(Nc1ccccc1Cl)c1cccc(F)c1", "inhibition": "0.5% (inactive)"}, {"smiles": "O=C1C=C/C(=N\\S(=O)(=O)c2ccc(F)cc2)c2ccccc21", "inhibition": "-2% (inactive)"}, {"smiles": "CN1C(=O)/C(=C2\\SC(=S)N(CC(=O)O)C2=O)c2ccccc21", "inhibition": "2% (inactive)"}, {"smiles": "O=[N+]([O-])c1ccc(C=Nc2ccc(Br)c(Cl)c2)s1", "inhibition": "-1.9% (inactive)"}, {"smiles": "COc1ccc(/C=C/C(=O)NC(=S)Nc2ccc(S(=O)(=O)N=C(N)N)cc2)cc1", "inhibition": "-1.1% (inactive)"}, {"smiles": "Oc1ccc(/C=N/N=C/c2ccc(O)c(O)c2)cc1O", "inhibition": "1.8% (inactive)"}, {"smiles": "O=C(c1ccc(S(=O)(=O)NCC2CCCO2)cc1)N1CCc2ccccc21", "note": "(stereo not given)", "inhibition": "8.3% (inactive)"}, {"smiles": "C/C(=N\\OCC(=O)N=Nc1c(O)n(CN2CCN(C)CC2)c2ccccc12)c1cccs1", "inhibition": "-0.1% (inactive)"}, {"smiles": "C/C(=N\\NC(=O)C1(C)CC1(Br)Br)c1ccc(Br)s1", "note": "(stereo not given)", "inhibition": "0.4% (inactive)"}, {"smiles": "O=C1NC(=S)S/C1=C/c1ccccc1OS(=O)(=O)c1ccccc1[N+](=O)[O-]", "inhibition": "1.4% (inactive)"}, {"smiles": "COc1ccc(/C=N/NC(=O)c2cc(-c3ccc(Cl)cc3)n[nH]2)cc1", "inhibition": "3.6% (inactive)"}, {"smiles": "O=C(Nc1cccc2c1CCCC2)c1ccc(Br)cc1", "inhibition": "2.6% (inactive)"}, {"smiles": "COc1cccc(/C=N/n2c(SC)nnc2-c2ccccc2)c1O", "inhibition": "-6.8% (inactive)"}, {"smiles": "Cc1ccc(C(=O)c2nocc2C(=O)c2cccs2)cc1", "inhibition": "-9.8% (inactive)"}, {"smiles": "CC(c1nc2ccccc2n1C)C(O)c1ccccc1", "note": "(stereo not given)", "inhibition": "-0.3% (inactive)"}, {"smiles": "CC1CCN(CCCNC(=O)c2cn(C)c3ccc(S(=O)(=O)N4CCCC4)cc3c2=O)CC1", "inhibition": "-3% (inactive)"}, {"smiles": "O=C1c2ccccc2-c2onc3ccc(Oc4ccc(Cl)cc4)c1c23", "inhibition": "92.2% (active)"}, {"smiles": "CCN(CC)S(=O)(=O)c1cccc(C(=O)Oc2cccnc2)c1", "inhibition": "-10.3% (inactive)"}, {"smiles": "COc1cc(Br)c(/C=C2/SC(=S)NC2=O)cc1OC", "inhibition": "-0.6% (inactive)"}, {"smiles": "CCc1c(C)c2ccc(OCc3ccccc3)c(C)c2oc1=O", "inhibition": "3.5% (inactive)"}, {"smiles": "O=C1/C(=C/c2ccc(O)c(O)c2)SC(=S)N1c1ccc(O)cc1", "inhibition": "8.5% (inactive)"}, {"smiles": "O=C(O)c1cccc2c1NC(c1ccc([N+](=O)[O-])cc1)C1CC=CC21", "note": "(stereo not given)", "inhibition": "71.1% (active)"}, {"smiles": "CCc1ccccc1OCCN(CC)CC", "inhibition": "1.4% (inactive)"}, {"smiles": "CCOC(=O)CSc1nnc(Cn2nnc(-c3ccccc3)n2)n1C", "inhibition": "0.9% (inactive)"}, {"smiles": "O=C1NN(c2ccccc2)C(=O)/C1=C/c1ccc([N+](=O)[O-])o1", "inhibition": "56.6% (active)"}, {"smiles": "CN1C(=O)NC(=O)/C(=C/c2ccc(-c3ccc([N+](=O)[O-])cc3Cl)o2)C1=O", "inhibition": "12% (inactive)"}, {"smiles": "O=C1CC(c2cccs2)CC2=C1C(c1ccsc1)Nc1ccccc1N2", "note": "(stereo not given)", "inhibition": "-0.1% (inactive)"}, {"smiles": "CCN(CC)c1ccc(/C=N/NC(=O)Cn2nnc(-c3ccccc3)n2)c(O)c1", "inhibition": "0.8% (inactive)"}, {"smiles": "O=C1NC(=O)N(c2ccc(Br)cc2)C(=O)/C1=C/c1ccco1", "inhibition": "46.2% (inactive)"}, {"smiles": "COc1ccc(C(=O)/C=C/c2c(Cl)cccc2Cl)cc1", "inhibition": "10.2% (inactive)"}, {"smiles": "Cc1ccccc1S(=O)(=O)N=C1C=CC(=O)C(Cl)=C1", "inhibition": "3.1% (inactive)"}, {"smiles": "O=C1C(=Cc2ccc(I)o2)C(=O)c2ccccc21", "inhibition": "15.6% (inactive)"}, {"smiles": "O=C(NCCNc1ccc([N+](=O)[O-])cc1Cl)c1ccccc1Cl", "inhibition": "1.6% (inactive)"}, {"smiles": "CCOC(=O)c1nc2ccccc2s1", "inhibition": "-6.5% (inactive)"}, {"smiles": "CCC(C)(C)NC(=O)C1CCN(c2nc(C)cc(C)n2)CC1", "inhibition": "-18.2% (inactive)"}, {"smiles": "CC(=O)N1CCC(C(=O)Nc2ccccc2)(N(Cc2ccccc2)C(=O)c2cccnc2)CC1", "inhibition": "-4.2% (inactive)"}, {"smiles": "CCOc1ccccc1C=Nc1ccc(O)cc1", "inhibition": "116% (active)"}, {"smiles": "O=C(/C=C/c1ccc2c(c1)OCO2)NC1CC2CCC1C2", "note": "(stereo not given)", "inhibition": "3.3% (inactive)"}, {"smiles": "Cc1ccc(C(=O)O)cc1-n1c(C)ccc1C", "inhibition": "59% (active)"}, {"smiles": "O=C1NC(=O)/C(=C/c2ccc(-c3ccc(O)c(C(=O)O)c3)o2)S1", "inhibition": "105% (active)"}, {"smiles": "CCNc1ccc2noc3c2c1C(=O)c1ccccc1-3", "inhibition": "4.2% (inactive)"}, {"smiles": "OCCCc1nc2ccccc2n1Cc1ccc2ccccc2c1", "inhibition": "3.2% (inactive)"}, {"smiles": "COc1ccccc1N1C(=O)C2C3C=CC(O3)C2C1=O", "note": "(stereo not given)", "inhibition": "-2.7% (inactive)"}, {"smiles": "Cc1ccc(C)n1-c1ccc(O)c(C(=O)O)c1", "inhibition": "100% (active)"}, {"smiles": "COc1ccc(C2(O)CC3CCC(C2)N3c2cc(C)nc(-c3ccccc3)n2)cc1", "note": "(stereo not given)", "inhibition": "7.5% (inactive)"}, {"smiles": "O=C1/C(=C/c2ccc(-c3ccc(Cl)cc3C(=O)O)o2)Sc2ccccc21", "inhibition": "7.4% (inactive)"}, {"smiles": "Cc1ccc(-n2c(=O)c3cc4c(=O)n(-c5ccc(C)c(C)c5)c(=O)c4c(C(=O)c4ccccc4)c3c2=O)cc1C", "inhibition": "0.3% (inactive)"}, {"smiles": "CCOc1cccc(/C=N\\NC(=O)Cc2cccn2C)c1O", "inhibition": "2.2% (inactive)"}, {"smiles": "O=C(O/N=C1/CCCc2c1sc1nc3n(c(=O)c21)CCCCC3)c1ccc([N+](=O)[O-])cc1", "inhibition": "-4.1% (inactive)"}, {"smiles": "Cc1ccccc1OCC(=O)Nc1cccc(NC(=O)c2ccccc2Cl)c1", "inhibition": "-2.5% (inactive)"}, {"smiles": "CCSc1nc(-c2cccs2)nc2c1c(=O)n(C)c(=O)n2C", "inhibition": "-4.4% (inactive)"}, {"smiles": "Cc1ccc(N(C)S(=O)(=O)c2ccc(Cl)cc2)cc1", "inhibition": "-0.1% (inactive)"}, {"smiles": "Cc1ccc(S(=O)(=O)Cc2ccc(C(=O)N3CCN(c4ccc(F)cc4)CC3)o2)cc1", "inhibition": "-8.1% (inactive)"}, {"smiles": "Oc1c(Br)cc(Br)cc1C=Nc1ccc(Br)c2cccnc12", "inhibition": "52.9% (active)"}, {"smiles": "O=[N+]([O-])c1cccc2c1NC(c1ccccc1F)C1CC=CC21", "note": "(stereo not given)", "inhibition": "2.2% (inactive)"}, {"smiles": "O=C1NC(=S)N/C1=C\\c1ccc(-c2cccc([N+](=O)[O-])c2)o1", "inhibition": "0.1% (inactive)"}, {"smiles": "CCCOc1ccc(C2/C(=C(/O)c3ccccc3)C(=O)C(=O)N2CCCN(C)C)cc1OC", "note": "(stereo not given)", "inhibition": "-0.5% (inactive)"}]}]}
